# Source: PubChem BioAssay
# rCAG RNA binder – molecules binding r(CAG) RNA repeats; 370,000 tested, 1.3% active; r(CAG) RNA repeat, TO-PRO-1 dye displacement fluorescence; AID 651821; inhibition, % at 3 µM;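 active = inhibition above the plate cutoff, the mean of all test compounds on that plate plus 3 SD, cut at about 35% in these data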;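 note: 0% = DMSO alone and 100% = 100 µM mitoxantrone as full dye displacement; higher means more dye released from RNA so lower well fluorescence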
# aDG glyco act – alpha-DG glycosylation activation | Pro5-aDG cells, alpha-DG glycosylation AlphaScreen (IIH6); 0% Pro5, 100% B10-LARGE cell signal | activation, % at 10 µM | 360,000 tested, 0.22% active | AID 624168;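 active = activation of at least 8% versus controls, or a plate z-score of at least 8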;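 note: Pro5 are CHO cells carrying HIG-tagged alpha-DG that lacks glycosylation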
# A3G deaminase – inhibitors of human APOBEC3G DNA deaminase. Q9HC16. recombinant A3G, ssDNA deamination FAM/TAMRA fluorescence. inhibition, % at 20 µM. 330,000 tested, 0.28% active. AID 493012;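 active = inhibition of at least 40% at 20 µM, with no more than 30% in the related APOBEC3A deaminase screen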;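 note: plate controls were DMSO wells with A3G for no effect and wells lacking A3G enzyme for full effect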
# A3A deaminase – human APOBEC3A DNA deaminase inhibition; P31941; recombinant A3A, FAM/TAMRA ssDNA deamination fluorescence; inhibition, % at 20 µM; 330,000 tested, 0.41% active; AID 493011;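 active = at least 40% inhibition at 20 µM here, with at most 30% in a related deaminase screen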;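 note: plate controls were A3A with DMSO for no effect and wells lacking A3A enzyme for full effect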
# Target sequence (P31941 whole entry, looked up): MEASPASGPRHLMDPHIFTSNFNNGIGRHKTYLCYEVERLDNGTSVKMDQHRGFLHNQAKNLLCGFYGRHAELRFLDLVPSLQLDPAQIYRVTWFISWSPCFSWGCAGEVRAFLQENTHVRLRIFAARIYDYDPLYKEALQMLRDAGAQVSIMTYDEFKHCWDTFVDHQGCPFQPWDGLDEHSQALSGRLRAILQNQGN
# PHOSPHO1 block – inhibitors of human PHOSPHO1 phosphatase | Q8TCT1 | recombinant PHOSPHO1, absorbance phosphatase assay | inhibition, % at 13.3 µM | 290,000 tested, 1.1% active | AID 1565; in the data active = inhibition above about 60%
# ALR inh – blocks human ALR sulfhydryl oxidase activity; P55789; purified ALR, DTT oxidation, H2O2 HRP-luminol luminescence; inhibition, % (concentration not given with the values); 290,000 tested, 3.8% active;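 active = mean replicate inhibition above about 79%, with every replicate also reaching it, limit read from the data; inconclusive = only one of the two criteria met; inactive = mean below limit and not every replicate reaching it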
# Target sequence (P55789 whole entry, looked up): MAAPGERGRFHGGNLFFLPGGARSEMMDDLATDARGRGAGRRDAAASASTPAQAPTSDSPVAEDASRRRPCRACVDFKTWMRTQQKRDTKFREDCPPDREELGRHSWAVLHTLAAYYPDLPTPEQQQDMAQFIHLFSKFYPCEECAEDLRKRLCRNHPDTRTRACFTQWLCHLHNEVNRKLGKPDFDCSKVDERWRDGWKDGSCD
# * hit, by the source's call; u = inconclusive; x = not tested or not shown. Most compounds without a hit are left out; they make up all but 5.4% or so of the library.
SMILES,rCAG RNA binder,aDG glyco act,A3G deaminase,A3A deaminase,PHOSPHO1 block,ALR inh
Nc1nc(=S)c2[nH]c(=S)[nH]c2[nH]1,2,0,x,x,x,x
Cc1cc(=O)[nH]c(N/N=C/c2ccc(N(C)C)cc2)n1,4,0,-4,-3,22,99*
CCn1c(SCc2ccc(F)cc2)nc2c(c1=O)SCC2,-4,0,-5,-4,-10,48
CC(=O)/C(=N\Nc1ccc(C)cc1)N1CCOCC1,-6,0,-6,-3,65*,99*
COC(=O)[C@]12C[C@H](CC(=O)NCCCN3CCCC3=O)C(=O)N(CCC3=CCCCC3)C1=C[C@H](C(C)(C)C)O[C@@H]2C,-1,x,x,x,x,x
COc1ccc2c(c1)C(=O)C(=O)N2CCS(=O)(=O)c1ccccc1,1,1,-4,-3,12,-7
Cc1noc(NS(=O)(=O)c2ccc(N3Cc4ccccc4C3=O)cc2)c1C,9,0,-7,-2,27,2
CC(C)(C)C(=O)c1sc(Nc2ccccc2)nc1N,-3,0,-4,-1,-3,97*
N#CC1=C2SCN(Cc3ccco3)CN2C(=O)CC1c1ccccc1F (centres undefined),x,0,7,0,83*,3
COC(=O)c1cccc(NC(=O)C(C)N2C(=O)c3ccccc3C2=O)c1 (centres undefined),0,0,-6,-1,1,-5
Nc1cc(S(=O)(=O)Nc2cc(Cl)ccc2Cl)ccc1N1CCCC1,16,1,12,3,11,x
CCc1nc2ccc(C(=O)Nc3cccc(OCC(=O)N(C)C)c3)cn2c1N(C)Cc1ccc(OC)cc1,2,0,x,x,x,x
N#CCCN(CCC#N)S(=O)(=O)c1ccc(C(=O)Nc2nnc(C3=COCCO3)o2)cc1,4,0,-8,-5,16,-17
Nc1ccn([C@@H]2O[C@H](C(=O)N[C@H](Cc3ccccc3)C(=O)N3CCN(C(=O)N4CCOCC4)CC3)[C@@H](O)[C@H]2O)c(=O)n1,2,x,x,x,x,x
CCCn1c(=O)c2sccc2n2c(CCCC(=O)NCc3cccnc3)nnc12,-3,0,0,-2,21,-7
Cc1ccc(C)c(CC(=O)N2CCCCC2c2cc(C(=O)Nc3ccc(F)c(Cl)c3)no2)c1 (centres undefined),9,0,x,x,x,x
Cc1c(OCC(=O)N[C@@H](Cc2ccccc2)C(=O)O)ccc2c1oc(=O)c1ccccc12,28,0,-4,1,13,7
Cc1c(N=C2SCC(=O)N2/N=C\c2ccc(Br)cc2)c(=O)n(-c2ccccc2)n1C,-1,0,-4,-2,2,92*
Cc1ccc2c(c1)-c1ccccc1S(=O)(=O)N2,4,0,-9,-6,6,95*
CCOC(=O)[C@@]12CCCC3=C1N(CCC3)C(=O)[C@H]2CC(=O)N1CCN(C(=O)c2ccco2)CC1,-2,x,x,x,x,x
Cc1ccc(S(=O)(=O)N(C)CC(=O)Nc2ccccc2N2CCCC2)cc1,0,0,-7,0,x,83*
O=C1C=C(N2CCOCC2)CO1,-1,0,-1,-1,x,-20
O=C(CCC1CCCC1)c1c(O)c2ccccc2oc1=O,4,0,2,2,-12,93*
Cc1cccc(C)c1NC(=O)C1c2ccccc2OCC(=O)N1CCCN1CCOCC1 (centres undefined),1,0,x,x,x,x
CC(Nc1nc2ccccc2n2cnnc12)c1ccccc1 (centres undefined),-4,0,-3,2,12,-4
SMILES,rCAG RNA binder,aDG glyco act,A3G deaminase,A3A deaminase,PHOSPHO1 block,ALR inh
COc1cc(C(=O)Nc2ccc(O)cc2C(=O)O)ccc1OC(C)=O,5,0,-2,0,14,87*
O=c1c2ccccc2nc(COc2ccccc2)n1/N=C/c1ccc(O)c(O)c1,16,0,1,7,23,98*
COc1ccc(N2CCN(CCNC(=O)CCNS(=O)(=O)c3cccs3)CC2)cc1,-4,0,-2,-1,-7,93*
O=C(C1CCCCC1)N1CCC2CC1c1cc(Cl)ccc12 (centres undefined),0,0,x,x,x,x
Cn1c(SCC(=O)Nc2cc(=O)n(C)c(=O)n2C)nnc1C12CC3CC(CC(C3)C1)C2,x,x,x,x,61*,x
COc1cc(NS(=O)(=O)c2ccc(NC(=O)CSC3=NCCS3)cc2)nc(OC)n1,x,x,-3,7,76*,99*
COc1ccc(C2C(C(=O)Nc3cc(OC)ccc3OC)CCC(=O)N2c2ccc(OC)cc2)cc1 (centres undefined),7,x,x,x,x,x
CCN(CC)c1ccc(NC(=O)CCNC(=O)c2ccco2)cc1,-3,0,0,0,-11,99*
Nc1c(C(=O)c2ccccc2)sc2nsc(SCCN3CCOCC3)c12,-5,0,-17,-4,61*,14
O=C(CCSc1ccc(Cl)cc1)c1cccs1,0,2,-2,-3,21,46
CCN(CC)C(=O)CC[C@@H]1CC[C@]2(CCCN(Cc3cccnc3)C2)O1,2,x,x,x,x,x
CCCn1cnc2cc(NCc3ccc(Br)cc3)ccc21,-6,0,-4,-2,32,44
CCN(c1ccc(NC(=O)COC(=O)c2ccc(S(=O)(=O)N3CCCC3)cc2)cc1)C(C)C,1,0,-2,3,104*,18
CCOC(=O)c1cnc(SCC(=O)Nc2ccc(NC(C)=O)c(OC)c2)nc1N,-3,0,-2,-1,-45,-31
Clc1ccc([C@H]2OC[C@@]3(CNC4CCCCC4)CS[C@H](c4ccc(Cl)cc4)N23)cc1,3,x,x,x,x,x
COc1ccc(C(=O)N2CCCC(C)(C(=O)NS(=O)(=O)C3CC3)C2)cc1 (centres undefined),1,0,x,x,x,x
COC(=O)c1cc2c(c3c4cc(F)ccc4n(S(=O)(=O)c4ccc(C)cc4)c13)C(=O)N(Cc1ccccc1OC)C2,14,x,x,x,x,x
S=c1[nH]nc(-c2ccncc2)n1CC1CCCO1 (centres undefined),-1,0,-1,5,30,93*
Cc1ccc(S(=O)(=O)Nc2cc(=O)[nH]c(SCc3ccccc3Cl)n2)cc1,12,0,-4,-6,16,96*
O=C(NNc1c2ccccc2nc2ccccc12)c1ccccc1O,33,0,7,5,4,99*
COCCCNC(=O)C[C@H]1C[C@@]2(C(=O)OC)C(=C[C@H](C3CCCC3)O[C@@H]2C)N(CCc2ccc(OC)c(OC)c2)C1=O,1,x,x,x,x,x
COC(=O)c1cccc(NC(=O)CN2CCN(c3ccc(OC)cc3)CC2)c1,-10,1,-3,1,11,88*
CCc1ccc(NC(=O)c2ccc3nc(N)sc3c2)cc1,9,1,-4,-1,22,91*
Cc1ccc(S(=O)(=O)NNC(=S)NC(=O)c2ccc([N+](=O)[O-])cc2)cc1,7,2,-8,-6,-15,93*
Cc1cnc(C)c(Nc2nc(C(N)Cc3ccc(C(F)(F)F)cc3)cs2)n1 (centres undefined),8,2,x,x,x,x
CCOC(=O)Oc1ccc2c(=O)c(Oc3cccc(C)c3)coc2c1,-3,0,0,0,-12,96*
Oc1[nH]c2ccccc2c1C1=NCCCC1,5,0,-5,-3,8,98*
